Bioassay records from PubChem.
D1 agonist: activates the human D1 dopamine receptor. activation, % at 2 µM. HEK293 T-REx D1 cells, calcium flux, agonist mode. P21728. 1% of 360,000 active; further: 0% is about no effect
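Agonism was scored from calcium flux recorded over 180 s (1 read/s) after pintool compound addition, following a 10-cycle baseline. Cells were inducible force-coupled HEK293 TREx D1, plated overnight at 30 C and loaded with no-wash calcium dye.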
D1 potentiator: potentiators of human D1 dopamine receptor. potentiation, % at 10 µM. 0.036% of 360,000 active. AID 504651. HEK293 TREx D1 cells, calcium flux, dopamine EC20 potentiation. P21728; in the data active means potentiation above about 30%; further: 0% is about no effect
TRHR ag: activates the human TRH receptor; TRHR cells, calcium flux fluo-8, FDSS agonist mode; activation, % at 2 µM; 0.18% of 360,000 active; further: 0% is about no effect
Target sequence (P34981 whole entry, looked up): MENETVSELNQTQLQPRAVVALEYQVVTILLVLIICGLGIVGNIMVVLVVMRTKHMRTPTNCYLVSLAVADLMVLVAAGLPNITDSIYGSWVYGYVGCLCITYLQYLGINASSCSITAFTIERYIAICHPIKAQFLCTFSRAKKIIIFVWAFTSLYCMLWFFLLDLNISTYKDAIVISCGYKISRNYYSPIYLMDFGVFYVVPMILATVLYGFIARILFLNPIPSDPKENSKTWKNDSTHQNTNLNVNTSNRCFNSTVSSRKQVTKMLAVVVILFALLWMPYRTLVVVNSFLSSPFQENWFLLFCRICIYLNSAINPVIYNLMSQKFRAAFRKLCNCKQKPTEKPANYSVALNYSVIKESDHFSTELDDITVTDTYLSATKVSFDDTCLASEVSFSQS
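Agonist-mode FDSS calcium read (Ex 480/Em 530, 1 s cycles) in 1536-well TRHR cells with fluo-8 dye, after 10-cycle baseline and 23 nL compound addition; TRH at EC20 (10 nM final) added afterwards for the enhancer phase.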
TRHR enhancer: allosterically enhances the human TRH receptor | P34981 | TRHR cells, fluo-8 calcium fluorescence, EC20 TRH enhancement | AID 493056 | 0.66% of 360,000 active | enhancement, % at 2 µM; in the data active means enhancement above about 30%; further: 0% is about no effect
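TRHR-expressing cells loaded with fluo-8 calcium dye were read kinetically (ex 480/em 530) during compound addition, then stimulated with an EC20 of TRH (10 nM final). Enhancement of the Gq-mediated intracellular calcium response was scored.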
D1 antagonist: human D1 dopamine receptor antagonism; P21728; HEK293 TREx D1 cells, calcium flux, dopamine EC80; stronger effect = lower value; activity change, negative = inhibition, % at 10 µM; 3.2% of 360,000 active; AID 504652; in the data active means activity change below about -30%; further: on the % scale 0 is the no-effect control and ±100 the full control effect
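Tetracycline-induced HEK293 Trex D1 cells, force-coupled to calcium, dye-loaded; compounds added and read 180 s, then EC80 dopamine added and calcium flux tracked kinetically another 180 s.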
The depositor's hits bear a star; nt = not tested or not shown. An excerpt weighted towards active compounds, which were near 4.7% of everything screened. Unless noted, no stated cut-off is given here; in the data, active means activation above about 30%; inactive means the rest.

SMILES | D1 agonist | D1 potentiator | TRHR ag | TRHR enhancer | D1 antagonist
Cc1cc2c(C)nc(-c3ccccc3)nc2o1 | 0 | -6 | 0 | 0 | -50*
CC(=O)Nc1cccc(C(=O)OCC(=O)c2ccc(S(=O)(=O)N3CCCCC3)cc2)c1 | 8 | -4 | 0 | -8 | -37*
CSc1ncc(C(=O)N2CCN(c3ccc(Cl)cc3)CC2)c(C)n1 | 2 | -3 | -1 | 7 | 8
Cc1ccc(N=Cc2sc(O)c3ccccc23)cc1 | 302* | 16 | 66* | 5 | -39*
CCOc1ccc(NC(=O)Cn2nnc(-c3nc(-c4ccncc4)no3)c2N)cc1 | 1 | -1 | 0 | 1 | -5
Cc1cccc(NC(=O)COc2cccc3c2CCN(C)C3=O)c1 | 12 | -4 | 0 | 6 | 8
Cc1cccc(C[C@H](C(=O)O)N2C(=O)c3ccc(C(=O)O)cc3C2=O)c1 | 2 | -4 | 0 | -3 | -32*
Fc1ccccc1N1CCN(CCCc2ccccc2)CC1 | 3 | -9 | 0 | -2 | -63*
Cc1cc(=O)oc2cc(OCC(=O)N3CCCc4ccccc43)ccc12 | 2 | -8 | -3 | -10 | -35*
COc1ccccc1NC(=O)c1oc2ccccc2c1NC(=O)c1cccc(OC)c1OC | 7 | -4 | 1 | -6 | -12
CC(=O)N1c2ccccc2C(C)(c2ccc(C)cc2)CC1(C)C (stereo not given) | 56* | -1 | 16 | -10 | -4
O=C(CCC(=O)N1CCN(c2ccccc2F)CC1)N1CCN(c2ccccc2)CC1 | 9 | -3 | 0 | 11 | -61*
O=C(CN1C(=O)CCn2nc(-c3ccccc3)cc21)NCc1ccc(F)cc1 | 1 | 5 | 0 | 10 | 16
COc1cc(CNc2ccc3[nH]c(=O)[nH]c3c2)ccc1OCc1ccccc1C | 3 | 2 | 0 | 3 | -57*
Cc1ccc(NC(=O)Nc2nnc(N3CCCC3)s2)c(C)c1 | 1 | -1 | 0 | -1 | -5
COCCn1c(C)cc(O)c(C(c2ccccc2Cl)N2CCCCC2)c1=O (stereo not given) | 2 | -1 | 0 | 2 | -6
CCCCNC(=O)CCCCCn1c(=O)[nH]c2ccccc2c1=O | 3 | -2 | 0 | -6 | -13
CCCCN(Cc1cc2ccccc2[nH]c1=O)C(=O)c1cccc(Cl)c1 | 0 | 0 | -1 | -5 | -14
Cc1cc(N2CCN(C)CC2)nc2ccc(NC(=S)N3CCN(c4cccc(Cl)c4)CC3)cc12 | 0 | -4 | 0 | -3 | 3
CCCCCCCCCn1c2c(c(=N)c3c1CCC3)CCCC2 | 85* | 2 | 4 | -1 | 8
CC(C)n1cnc2c(N(C)c3ccccc3)nc(N(CCN(C)C)Cc3ccccc3)nc21 | 28 | 0 | 4 | -6 | -104*
COC(=O)C(CC(=O)c1ccc(Cl)cc1)c1ccc(C(C)C)cc1 (stereo not given) | 9 | -4 | 1 | 0 | -30*
Cc1ccc(C)c(N2CCN(C(=O)CN3C(=O)c4ccccc4C3=O)CC2)c1 | 6 | -5 | 0 | -5 | -35*
CC1=NOC(=O)/C1=C\c1ccc(-c2cccc(Cl)c2)o1 | 1 | -4 | 2 | -14 | -51*
COc1ccc2oc(C(=O)NCc3ccccc3CN3CCCC3)c(C)c2c1 | 6 | nt | 1 | 5 | -57*
SMILES | D1 agonist | D1 potentiator | TRHR ag | TRHR enhancer | D1 antagonist
COc1ccc(CNC(=O)CSCc2ccc(C)cc2)c(OC)c1 | -2 | 0 | -1 | 3 | 9
Cc1cccc(NC(=O)c2cc3c(=O)n(Cc4cccnc4)ccc3nc2C)c1 | 0 | -5 | 0 | 9 | -18
COC(=O)c1ccc(NC(=O)Cc2coc3cc(C)ccc23)cc1 | 11 | -3 | 0 | -1 | -22
CC(=O)N1CCCc2cc(S(=O)(=O)N(C)CC(=O)Nc3ccc(F)c(Cl)c3)ccc21 | 10 | -4 | -1 | 0 | -13
CC(C)N(C(=O)Cn1cc(SCC(=O)Nc2ccccc2F)c2ccccc21)C(C)C | 5 | -6 | 0 | -11 | -28
O=C(c1ccccc1)N1CCC(CC2CC(c3cccc(Br)c3)=NO2)(C(=O)NCC2CCCCC2)CC1 (stereo not given) | 2 | -9 | -1 | -5 | -53*
COc1cccc(-c2nc(SC(C(C)=O)C(=O)N(C)C)c3c(=O)n(C)c(=O)n(C)c3n2)c1 (stereo not given) | -2 | 0 | 0 | 0 | 2
COc1ccc(C(=O)O)cc1Nc1nc2ccc(C)cc2n2cnnc12 | 1 | 1 | -1 | 4 | -5
COC(=O)c1ccc(CN(c2ccccn2)S(=O)(=O)c2ccccc2)cc1 | 5 | -9 | -2 | -2 | -36*
CCc1ccc(N/C(SCc2ccccc2C)=C(/C#N)C(=O)NCc2ccco2)cc1 | 30* | -4 | 3 | -3 | -30*
CCOC(=O)c1cc(-c2ccccc2)n(-c2cccc(C(=O)N(CC)c3ccccc3)c2)c1C | 2 | -3 | 0 | 19 | -7
CSc1ccc(C2C(C(=O)c3ccco3)=C(O)C(=O)N2c2nnc(SC)s2)cc1 (stereo not given) | 31* | 0 | 18 | 7 | -11
Cc1ccc(NC(=O)C2CCCN(S(=O)(=O)c3c(C)n[nH]c3C)C2)cc1Cl (stereo not given) | 36* | 2 | 3 | -7 | 6
Cc1cc(C)n2nc(CNC(=O)c3cccc(Cl)c3)nc2n1 | 0 | -3 | 0 | 4 | 2
COc1cccc(OCc2cc(C(=O)N(C)Cc3nc4ccccc4[nH]3)no2)c1 | 3 | 5 | 0 | -7 | 6
CCN1CCCC1CNC(=O)c1ccc(CS(=O)(=O)c2ccccc2C)o1 (stereo not given) | 0 | 8 | 0 | 31* | 7
CCOc1ccc(C(=O)Nc2nnc(S(=O)(=O)Nc3ccccc3)s2)cc1 | -1 | -2 | 0 | -5 | -8
COc1ccc(OC)c(-c2oc3ccccc3c(=O)c2O)c1 | -1 | -1 | 0 | 5 | -22
CC(C)(C)OC(=O)N1CCC(c2c(C(=O)Nc3ccc4c(c3)OCCO4)cnn2-c2ccc(F)cc2F)CC1 | 3 | 3 | 0 | 23 | -35*
CCCn1c(=O)c2sccc2n2c(CCCC(=O)N3CCN(c4cccc(Cl)c4)CC3)nnc12 | 2 | -4 | 0 | 1 | 6
COc1ccc(Cn2c(=O)c3oc4ccccc4c3n(Cc3cccc(F)c3)c2=O)cc1 | 9 | -6 | 0 | 0 | 6
